Assay results: PubChem BioAssay
Activity calls are given as the source filed them. The rule behind the calls is not given here.

Assay: Brca1-Bard1 BiLC signal decrease – luminescence, single concentration, counter-screen for Mdm2/MdmX interaction inhibitor project, confirmation (AID 504668)
Details: Brca1/Bard1 bimolecular luciferase complementation counterscreen, at 8 µM, hits give high values

Row | Compound | inhibition
1 | Clc1cc2cccnc2c2ncccc12 | 31.6% (active)
2 | CC(C)C(=O)N1CCN(c2ccc(NC(=O)c3ccc([N+](=O)[O-])o3)cc2)CC1 | 23.4% (active)
3 | COc1ccc(C(NC(C)=O)c2cc(Cl)c3cccnc3c2O)cc1 (stereo unspecified) | 29.3% (active)
4 | CC(=O)N1CCN(c2ccc(NC(=O)c3ccc([N+](=O)[O-])o3)cc2Cl)CC1 | 26.6% (active)
5 | Oc1c(C(c2ccccn2)N2CCC(Cc3ccccc3)CC2)cc(Cl)c2cccnc12 (stereo unspecified) | 33.2% (active)
6 | Cc1nnsc1C(=O)N/N=C/c1ccc2ccccc2c1O | 30.1% (active)
7 | CCC(=O)NC(c1ccc(OC)cc1)c1cc(Cl)c2cccnc2c1O (stereo unspecified) | 25.5% (active)
8 | NC(=O)c1sc2nc3c(c(-c4ccco4)c2c1N)CCC3 | 24.9% (active)
9 | COc1cccc(/C=N/NC(=O)c2c(C)nc3ccc(Br)cn23)c1O | 32.3% (active)
10 | O=C(Nc1c2ccccc2nc2ccccc12)C(Cl)(Cl)Cl | 33.7% (active)
11 | COC(=O)C1=C(C)NC(C)=C(C(=O)OC)C1c1ccccc1[N+](=O)[O-] | 28% (active)
12 | Cc1c(Cl)cccc1N/C(SCC(=O)N1CCCCCC1)=C(/C#N)c1nc2ccccc2s1 | 36% (active)
13 | C=CCc1cccc(/C=N/NC(=O)CNc2ccccc2)c1O | 32.9% (active)
14 | COc1ccc([C@@H]2[C@@H]3C(=O)N(C(C)(C)C)C(=O)[C@@H]3[C@]3(Cc4ccccc4)C(=O)N(c4ccc(C(F)(F)F)cc4)C(=O)N23)cc1 | 27.8% (active)
15 | CN(C)CCCNC(=S)NCC(c1ccc(Cl)cc1Cl)c1c[nH]c2ccccc12 (stereo unspecified) | 29.2% (active)
16 | CC(C)Cn1c(=O)c(C(=O)Nc2ccccc2S(N)(=O)=O)c(O)c2ccccc21 | 26.4% (active)
17 | Cc1ccc(/C=C2\SC(=S)N(CCCC(=O)N3CCOCC3)C2=O)cc1 | 30.5% (active)
18 | CCCN(CCC)CCNC(=O)C1CCN(Cc2nc(-c3ccc(Cl)cc3)oc2C)CC1 | 30.3% (active)
19 | COc1ccc(/C=C2/SC(=S)N(CCCC(=O)Nc3ccc(O)cc3)C2=O)cc1OC | 29.9% (active)
20 | CC(Oc1ccc(Br)cc1)C(=O)Nc1nc(-c2ccccn2)cs1 (stereo unspecified) | 35.4% (active)
21 | C(=N\Nc1nc2ccccc2[nH]1)/c1cccc2nccnc12 | 31.8% (active)
22 | CCN(C[C@H]1N[C@@](CC)(C(=O)OC)[C@H]2C(=O)N(Cc3ccccc3)C(=O)[C@@H]12)S(=O)(=O)c1ccc(-c2ccccc2)cc1 | 34% (active)
23 | COc1cc(/C=C/[N+](=O)[O-])ccc1OCc1cccc(C(=O)O)c1 | 35.1% (active)
24 | COc1ccc(C2Oc3ccccc3C3=C2C(c2cccs2)n2ncnc2N3)cc1 (stereo unspecified) | 29.5% (active)
25 | COc1ccc(C(=O)N/N=C(\Cc2ncc[nH]2)c2ccccc2)cc1 | 25.7% (active)
26 | Cc1nc(-n2[nH]c3c(c2=O)CCCC3)[nH]c(=O)c1Cc1ccccc1 | 30.8% (active)
